Holding throughout (assay): DAPPL (digital affinity profiling via proximity ligation, sequencing); 10 mM Tris-HCl pH 7.5, 50 mM NaCl, 1 mM DTT, 4% glycerol, room temperature, 30 min; GST-TFs on glutathione beads, 16-mer random dsDNA library, 0.1% formaldehyde crosslink after washing; high values mean tight binding
Holding throughout (conditions): protein: recombinant; tags: N-terminal GST; dsDNA, one strand shown

The target in assay [1] is T1, FLI1 (Homo sapiens, UniProt Q01543 1-452).
T1 sequence: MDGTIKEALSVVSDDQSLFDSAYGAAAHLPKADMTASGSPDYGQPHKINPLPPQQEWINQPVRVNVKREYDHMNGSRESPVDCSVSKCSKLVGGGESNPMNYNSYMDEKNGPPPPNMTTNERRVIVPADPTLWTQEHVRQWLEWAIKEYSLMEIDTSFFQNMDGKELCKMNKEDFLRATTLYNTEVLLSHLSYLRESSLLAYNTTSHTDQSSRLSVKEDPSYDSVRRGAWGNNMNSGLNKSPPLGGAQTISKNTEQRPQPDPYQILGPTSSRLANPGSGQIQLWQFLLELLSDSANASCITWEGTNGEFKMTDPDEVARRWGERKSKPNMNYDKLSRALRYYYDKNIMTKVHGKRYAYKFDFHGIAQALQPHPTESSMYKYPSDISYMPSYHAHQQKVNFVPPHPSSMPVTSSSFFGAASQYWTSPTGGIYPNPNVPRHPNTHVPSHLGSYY
The method, boiled down:
(§1)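 A tag-only sample was pooled with DNA-barcoded human transcription factors that had been expressed in yeast as GST fusions and captured on glutathione beads. The pools were incubated for 30 min at room temperature with 200 nmole of a random double-stranded 16-mer DNA library in Tris/NaCl/DTT/glycerol buffer, then washed, crosslinked with 0.1% formaldehyde, proximity-ligated (BsaI/T4 ligase, 1 h, 37 °C), PCR-amplified and sequenced on an Illumina NextSeq500. Binding signal is each hexamer's read frequency for a factor divided by its frequency for the tag-only sample.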

In assay [2] the target is T2, ERG (Homo sapiens, UniProt P11308 1-479).
T2 sequence: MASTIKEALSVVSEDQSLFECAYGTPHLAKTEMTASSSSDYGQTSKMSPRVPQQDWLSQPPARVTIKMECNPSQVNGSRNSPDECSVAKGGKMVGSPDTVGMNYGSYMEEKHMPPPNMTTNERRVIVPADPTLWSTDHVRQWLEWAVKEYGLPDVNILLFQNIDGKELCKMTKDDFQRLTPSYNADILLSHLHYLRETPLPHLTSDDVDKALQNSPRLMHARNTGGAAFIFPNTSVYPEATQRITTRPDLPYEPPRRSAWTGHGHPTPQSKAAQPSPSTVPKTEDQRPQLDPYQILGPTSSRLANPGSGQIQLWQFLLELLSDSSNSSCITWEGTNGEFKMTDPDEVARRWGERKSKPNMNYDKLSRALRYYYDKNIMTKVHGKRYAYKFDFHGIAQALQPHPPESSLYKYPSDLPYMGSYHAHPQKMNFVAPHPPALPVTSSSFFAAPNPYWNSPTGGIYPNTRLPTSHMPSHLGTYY
The method, boiled down:
as §1

Assay [3] concerns the target T3, EHF (Homo sapiens, UniProt Q9NZC4 1-300).
T3 sequence: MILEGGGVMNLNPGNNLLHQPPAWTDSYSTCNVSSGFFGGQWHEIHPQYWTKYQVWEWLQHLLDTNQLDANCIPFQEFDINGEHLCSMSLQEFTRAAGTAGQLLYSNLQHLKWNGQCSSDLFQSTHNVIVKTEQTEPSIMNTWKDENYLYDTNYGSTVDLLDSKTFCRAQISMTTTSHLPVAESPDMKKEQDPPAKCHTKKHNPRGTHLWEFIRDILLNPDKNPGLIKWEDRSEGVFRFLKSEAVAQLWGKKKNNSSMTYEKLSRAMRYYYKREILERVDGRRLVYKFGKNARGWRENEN
The method, boiled down:
as §1

Assay [4] addresses SPI1 (Homo sapiens, UniProt P17947 1-270). Summed up: as §1
Assay [5] addresses SPIB (Homo sapiens, UniProt Q01892 1-262). The method, boiled down: as §1
Assay [6] has as its target ETV5 (Homo sapiens, UniProt P41161 1-510). Summed up: as §1
Assay [7] deals with T4, SPIC (Homo sapiens, UniProt Q8N5J4 1-248).
T4 sequence: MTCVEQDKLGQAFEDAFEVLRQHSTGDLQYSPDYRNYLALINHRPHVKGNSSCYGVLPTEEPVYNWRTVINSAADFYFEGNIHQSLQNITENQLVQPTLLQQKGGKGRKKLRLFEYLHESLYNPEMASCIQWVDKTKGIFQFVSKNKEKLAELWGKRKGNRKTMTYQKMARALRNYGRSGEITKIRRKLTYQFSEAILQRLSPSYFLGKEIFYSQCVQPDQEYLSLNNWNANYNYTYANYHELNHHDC
The method, boiled down: as §1

For assay [8], the target named is T5, ERF (Homo sapiens, UniProt P50548 1-548).
T5 sequence: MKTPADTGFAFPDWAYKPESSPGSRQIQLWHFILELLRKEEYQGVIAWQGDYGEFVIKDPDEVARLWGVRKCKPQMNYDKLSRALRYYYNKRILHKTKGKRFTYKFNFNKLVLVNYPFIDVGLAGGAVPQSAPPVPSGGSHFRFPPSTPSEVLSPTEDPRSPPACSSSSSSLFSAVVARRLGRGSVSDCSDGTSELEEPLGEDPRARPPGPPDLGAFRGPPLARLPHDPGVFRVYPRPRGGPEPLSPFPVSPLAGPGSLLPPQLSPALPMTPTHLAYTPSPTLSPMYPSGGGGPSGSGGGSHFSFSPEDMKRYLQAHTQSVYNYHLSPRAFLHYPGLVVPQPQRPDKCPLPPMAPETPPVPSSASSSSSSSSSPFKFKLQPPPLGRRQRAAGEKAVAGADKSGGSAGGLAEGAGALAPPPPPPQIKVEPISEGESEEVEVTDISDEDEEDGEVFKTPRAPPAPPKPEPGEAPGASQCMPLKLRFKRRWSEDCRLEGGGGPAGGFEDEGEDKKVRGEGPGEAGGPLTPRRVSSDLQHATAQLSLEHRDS
Summed up:
as §1

For assay [9], the target named is T6, ELF5 (Homo sapiens, UniProt Q9UKW6-2 1-255).
T6 sequence: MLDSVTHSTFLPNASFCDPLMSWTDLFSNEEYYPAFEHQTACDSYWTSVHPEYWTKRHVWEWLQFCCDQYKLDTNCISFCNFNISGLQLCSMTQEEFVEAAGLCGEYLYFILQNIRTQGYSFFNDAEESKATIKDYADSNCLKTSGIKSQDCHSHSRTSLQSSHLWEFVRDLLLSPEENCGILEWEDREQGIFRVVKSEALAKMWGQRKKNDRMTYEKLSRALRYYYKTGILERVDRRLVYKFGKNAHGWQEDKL
Summed up:
as §1

Assay [10] concerns the target T7, ETV3 (Homo sapiens, UniProt P41162-2 1-143).
T7 sequence: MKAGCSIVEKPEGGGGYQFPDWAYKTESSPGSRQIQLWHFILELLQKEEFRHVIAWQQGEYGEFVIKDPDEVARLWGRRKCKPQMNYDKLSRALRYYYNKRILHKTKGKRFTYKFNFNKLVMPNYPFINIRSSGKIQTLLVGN
Summed up: as §1

In assay [11] the target is ETV6 (Homo sapiens, UniProt P41212 1-452). Summed up:
as §1

In assay [12] the target is T8, ELK1 (Homo sapiens, UniProt P19419 1-428).
T8 sequence: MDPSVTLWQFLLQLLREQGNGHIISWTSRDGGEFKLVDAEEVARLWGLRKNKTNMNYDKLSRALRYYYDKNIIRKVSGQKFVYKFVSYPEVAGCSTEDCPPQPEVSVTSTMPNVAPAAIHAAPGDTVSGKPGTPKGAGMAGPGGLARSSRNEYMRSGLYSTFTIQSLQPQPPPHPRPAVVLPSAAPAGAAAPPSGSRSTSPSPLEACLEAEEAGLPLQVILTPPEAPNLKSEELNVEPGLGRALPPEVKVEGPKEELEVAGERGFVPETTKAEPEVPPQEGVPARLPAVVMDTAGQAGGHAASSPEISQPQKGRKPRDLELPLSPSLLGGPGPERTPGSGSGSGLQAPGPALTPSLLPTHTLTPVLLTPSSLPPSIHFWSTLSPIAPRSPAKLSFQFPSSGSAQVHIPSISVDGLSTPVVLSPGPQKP
The method, boiled down: as §1

For assay [13], the target named is ELF1 (Homo sapiens, UniProt P32519 1-619). The method, boiled down: as §1
Assay [14] has as its target ETV1 (Homo sapiens, UniProt P50549 1-477). The method, boiled down:
as §1

In assay [15] the target is T9, ETV3L (Homo sapiens, UniProt Q6ZN32 1-361).
T9 sequence: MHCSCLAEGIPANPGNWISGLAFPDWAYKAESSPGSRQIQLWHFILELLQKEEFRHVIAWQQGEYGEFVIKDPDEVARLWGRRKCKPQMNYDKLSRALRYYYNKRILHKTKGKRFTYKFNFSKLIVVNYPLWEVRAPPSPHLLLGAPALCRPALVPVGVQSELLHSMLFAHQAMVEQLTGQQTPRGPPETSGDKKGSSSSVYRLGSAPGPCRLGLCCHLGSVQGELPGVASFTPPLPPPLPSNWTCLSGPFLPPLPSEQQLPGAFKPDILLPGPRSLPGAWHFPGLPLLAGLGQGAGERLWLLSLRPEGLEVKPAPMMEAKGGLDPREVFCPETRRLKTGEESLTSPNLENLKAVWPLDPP
Summed up:
as §1

Assay [16] addresses T10, ETS2 (Homo sapiens, UniProt P15036 1-469).
T10 sequence: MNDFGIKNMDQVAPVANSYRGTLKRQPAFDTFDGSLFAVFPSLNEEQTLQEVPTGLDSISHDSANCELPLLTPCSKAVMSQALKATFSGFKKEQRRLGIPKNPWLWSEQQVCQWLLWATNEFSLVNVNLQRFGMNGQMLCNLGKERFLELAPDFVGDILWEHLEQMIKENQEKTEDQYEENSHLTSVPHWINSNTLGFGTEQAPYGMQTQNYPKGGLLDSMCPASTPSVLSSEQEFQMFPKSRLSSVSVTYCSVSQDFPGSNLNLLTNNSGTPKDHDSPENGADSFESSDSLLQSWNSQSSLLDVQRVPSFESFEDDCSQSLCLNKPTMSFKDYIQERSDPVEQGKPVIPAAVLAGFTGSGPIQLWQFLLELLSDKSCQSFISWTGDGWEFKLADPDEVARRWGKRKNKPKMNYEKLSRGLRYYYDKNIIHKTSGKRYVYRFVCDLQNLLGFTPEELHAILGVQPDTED
Summed up: as §1

The target of assay [17] is T11, SPDEF (Homo sapiens, UniProt O95238 1-335).
T11 sequence: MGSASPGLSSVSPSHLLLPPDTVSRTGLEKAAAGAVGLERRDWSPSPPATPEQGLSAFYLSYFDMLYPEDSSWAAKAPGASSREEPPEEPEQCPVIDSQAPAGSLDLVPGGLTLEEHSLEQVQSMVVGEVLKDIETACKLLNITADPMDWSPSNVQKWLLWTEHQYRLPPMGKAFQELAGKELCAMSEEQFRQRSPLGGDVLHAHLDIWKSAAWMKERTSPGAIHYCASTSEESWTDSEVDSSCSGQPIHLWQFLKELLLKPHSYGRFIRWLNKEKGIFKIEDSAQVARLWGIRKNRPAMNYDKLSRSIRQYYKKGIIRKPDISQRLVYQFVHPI
Summed up:
as §1

Sequence of ETV5 (P41161 whole entry): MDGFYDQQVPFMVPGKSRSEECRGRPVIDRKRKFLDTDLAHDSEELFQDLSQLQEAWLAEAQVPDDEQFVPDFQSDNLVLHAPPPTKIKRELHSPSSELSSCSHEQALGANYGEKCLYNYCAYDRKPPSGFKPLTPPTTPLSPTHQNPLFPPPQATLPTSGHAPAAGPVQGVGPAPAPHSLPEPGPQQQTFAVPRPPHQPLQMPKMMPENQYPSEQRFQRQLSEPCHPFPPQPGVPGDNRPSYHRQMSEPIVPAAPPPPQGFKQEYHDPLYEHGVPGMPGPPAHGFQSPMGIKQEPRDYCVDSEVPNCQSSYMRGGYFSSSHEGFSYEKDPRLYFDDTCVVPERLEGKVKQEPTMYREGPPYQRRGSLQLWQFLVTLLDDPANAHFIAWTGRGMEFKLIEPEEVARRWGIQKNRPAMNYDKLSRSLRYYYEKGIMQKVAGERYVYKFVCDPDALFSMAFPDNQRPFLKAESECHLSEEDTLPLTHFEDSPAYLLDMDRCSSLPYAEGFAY
Sequence of ETV1 (P50549 whole entry): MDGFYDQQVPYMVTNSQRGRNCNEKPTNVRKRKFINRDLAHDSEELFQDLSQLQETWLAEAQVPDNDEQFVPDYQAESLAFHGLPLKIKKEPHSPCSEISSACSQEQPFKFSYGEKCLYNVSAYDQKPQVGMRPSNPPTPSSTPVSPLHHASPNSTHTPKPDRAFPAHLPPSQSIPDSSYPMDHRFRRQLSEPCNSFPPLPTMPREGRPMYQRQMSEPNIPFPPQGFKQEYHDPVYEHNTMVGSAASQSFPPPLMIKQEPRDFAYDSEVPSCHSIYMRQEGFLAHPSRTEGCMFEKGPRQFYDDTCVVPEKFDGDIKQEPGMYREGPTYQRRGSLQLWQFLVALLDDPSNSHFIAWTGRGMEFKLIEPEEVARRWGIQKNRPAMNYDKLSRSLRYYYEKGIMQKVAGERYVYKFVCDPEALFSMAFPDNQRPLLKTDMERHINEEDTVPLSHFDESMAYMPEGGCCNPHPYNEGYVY
Sequence of ELF1 (P32519 whole entry): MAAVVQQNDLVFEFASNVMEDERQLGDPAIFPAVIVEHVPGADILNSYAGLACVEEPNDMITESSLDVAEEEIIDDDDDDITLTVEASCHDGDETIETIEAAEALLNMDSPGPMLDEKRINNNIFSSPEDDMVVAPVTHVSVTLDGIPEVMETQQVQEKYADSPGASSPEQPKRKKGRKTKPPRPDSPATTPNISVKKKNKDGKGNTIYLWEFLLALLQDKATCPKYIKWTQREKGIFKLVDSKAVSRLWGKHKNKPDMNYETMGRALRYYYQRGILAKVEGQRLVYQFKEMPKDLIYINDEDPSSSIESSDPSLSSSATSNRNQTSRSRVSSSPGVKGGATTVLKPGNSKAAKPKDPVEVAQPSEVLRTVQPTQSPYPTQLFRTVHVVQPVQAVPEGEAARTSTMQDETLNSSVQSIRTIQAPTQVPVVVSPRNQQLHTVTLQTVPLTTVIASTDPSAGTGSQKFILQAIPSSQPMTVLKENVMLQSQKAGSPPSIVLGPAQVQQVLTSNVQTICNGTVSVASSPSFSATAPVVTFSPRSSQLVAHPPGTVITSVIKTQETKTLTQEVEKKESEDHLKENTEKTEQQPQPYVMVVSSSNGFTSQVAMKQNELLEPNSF
Sequence of ETV6 (P41212 whole entry): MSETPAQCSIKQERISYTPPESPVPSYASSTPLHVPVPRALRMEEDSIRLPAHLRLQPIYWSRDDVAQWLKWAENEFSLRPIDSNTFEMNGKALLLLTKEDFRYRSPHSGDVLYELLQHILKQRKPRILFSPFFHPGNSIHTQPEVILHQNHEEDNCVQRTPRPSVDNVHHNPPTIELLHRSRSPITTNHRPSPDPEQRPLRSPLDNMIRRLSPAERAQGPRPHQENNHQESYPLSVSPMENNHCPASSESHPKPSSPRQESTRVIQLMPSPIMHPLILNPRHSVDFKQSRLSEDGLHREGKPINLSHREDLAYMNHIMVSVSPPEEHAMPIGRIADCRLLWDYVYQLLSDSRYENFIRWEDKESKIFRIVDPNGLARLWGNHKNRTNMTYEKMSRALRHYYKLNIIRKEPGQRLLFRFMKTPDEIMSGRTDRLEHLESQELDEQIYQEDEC
Sequence of SPIB (Q01892 whole entry): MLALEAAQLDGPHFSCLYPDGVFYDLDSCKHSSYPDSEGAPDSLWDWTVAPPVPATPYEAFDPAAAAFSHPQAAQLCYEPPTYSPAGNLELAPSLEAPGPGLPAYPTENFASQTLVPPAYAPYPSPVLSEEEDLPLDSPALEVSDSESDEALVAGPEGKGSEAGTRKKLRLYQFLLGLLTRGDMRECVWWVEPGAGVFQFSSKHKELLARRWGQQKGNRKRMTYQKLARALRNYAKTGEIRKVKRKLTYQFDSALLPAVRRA

For the sequence AGTAAC, the binding signal in assay [1] was 1.02 fold enrichment (6-mer frequency, TF over GST control); in [2], 1.02 fold enrichment (6-mer frequency, TF over GST control); in assay [3], 1 fold enrichment (6-mer frequency, TF over GST control); in assay [4] it was 1.07 fold enrichment (6-mer frequency, TF over GST control); in assay [5] it was 1 fold enrichment (6-mer frequency, TF over GST control); in [6], 1.03 fold enrichment (6-mer frequency, TF over GST control). Also, the binding signal is 1.07 fold enrichment (6-mer frequency, TF over GST control) in assay [7]; 1.01 fold enrichment (6-mer frequency, TF over GST control) in assay [8]; 1.09 fold enrichment (6-mer frequency, TF over GST control) in assay [9]; 1.09 fold enrichment (6-mer frequency, TF over GST control) in [10]; 1.09 fold enrichment (6-mer frequency, TF over GST control) in [11].
In the case of GTTGTA, the binding signal in assay [1] is 1.01 fold enrichment (6-mer frequency, TF over GST control); in assay [12] it was 1.07 fold enrichment (6-mer frequency, TF over GST control); in [13], 1.01 fold enrichment (6-mer frequency, TF over GST control); in assay [6], 1.08 fold enrichment (6-mer frequency, TF over GST control); in assay [7] it was 1.01 fold enrichment (6-mer frequency, TF over GST control); in [14] it was 1.01 fold enrichment (6-mer frequency, TF over GST control). The binding signal is 1.07 fold enrichment (6-mer frequency, TF over GST control) in [15]; 1.03 fold enrichment (6-mer frequency, TF over GST control) in assay [16]; 1.04 fold enrichment (6-mer frequency, TF over GST control) in [17]; 1.01 fold enrichment (6-mer frequency, TF over GST control) in [10].

(Values after paper PMC7862700, “An all-to-all approach to the identification of sequence-specific readers for epigenetic DNA modifications on cytosine”.)
